# Source: PubChem (National Center for Advancing Translational Sciences (NCATS))
# Luc counter = blocks Kinase-Glo luciferase, a counter-screen artifact. Kinase-Glo luciferase, ATP luminescence, 8 min. Potency, µM (doses to about 38.3 µM), most hits filed as inhibitors. actives 0.28% (n = 200,000). AID 1379; also: nearly all actives have a fitted effect of over 60% in size
#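 Light output from Kinase-Glo luciferase with luciferin and 10 uM ATP in 50 mM imidazole pH 7.2, KCl, MgCl2, Tween 20, BSA; compound pin-delivered, 8-min ambient incubation, then luminescence read.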
# NPC1 promoter act = activates the NPC1 promoter | actives 2.4% (n = 320,000) | AID 485313 | Huh7 NPC1 promoter luciferase reporter, 24 h | Potency, µM (doses to about 9.22 µM), usual class: activators; also: nearly all actives have a fitted effect of over 60% in size
#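 Huh7 reporter cells (NPC1 promoter driving luciferase) are dosed with compound for 24 h at 37 °C, 5% CO2; luciferase detection reagent is then added and luminescence measured after 10 min at ambient temperature.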
# Rab9 promoter act = activators of Rab9 promoter; Potency, µM (series often up to 9.22 µM), usual class: activators; actives 2.8% (n = 320,000); Huh7 Rab9 promoter-luciferase reporter, luminescence, 24 h; also: nearly all actives have a fitted effect of over 60% in size
#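 Cells were plated at 1500 per well in reduced-serum medium with 10% FBS and left 2 h. Compound in DMSO was then added for 24 h at 37 °C. Reporter signal was read by luminescence after 10 min with luciferase detection reagent.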
# ELG1 genotoxic = induces genotoxicity in HEK293T cells with luciferase-tagged ELG1; HEK293T ELG1-luciferase reporter, luminescence, 16 h; Potency, µM (highest dose often 46 µM), most hits filed as activators; actives 1.3% (n = 330,000); also: nearly all actives have a fitted effect of over 60% in size
#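 ELG1-luciferase HEK293T cells, 2,000/well; compound pinned in; 16 hr, 37 °C, 5% CO2; ONE-Glo, 30 min RT; luminescence on CCD imager.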
# SMN2 splice enh = SMN2 splice variant enhancement | actives 2.8% (n = 210,000) | AID 1458 | HEK293 SMN2-luciferase splicing reporter, luminescence, 30-36 h | Potency, µM (highest dose often 46.1 µM), actives largely listed as activators; also: nearly all actives have a fitted effect of over 55% in size
#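 HEK293 cells carry an SMN2 […]–luciferase reporter in which exon 7 inclusion puts luciferase in frame. Cells were plated 10-12 h before compound addition, then incubated 30-36 h at 37C. ONE-Glo luminescence was read; sodium butyrate at 4.5 mM final served as control.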
# FLuc modulator = counter-screen for miR-21 project: firefly luciferase inhibitors or activators; purified FLuc, Km substrates, luminescence inhibition; Potency, µM (doses to about 57.5 µM), hits mostly inhibitors; actives 6.9% (n = 360,000); also: nearly all actives have a fitted effect of over 55% in size
# Target sequence (P08659 whole entry, looked up): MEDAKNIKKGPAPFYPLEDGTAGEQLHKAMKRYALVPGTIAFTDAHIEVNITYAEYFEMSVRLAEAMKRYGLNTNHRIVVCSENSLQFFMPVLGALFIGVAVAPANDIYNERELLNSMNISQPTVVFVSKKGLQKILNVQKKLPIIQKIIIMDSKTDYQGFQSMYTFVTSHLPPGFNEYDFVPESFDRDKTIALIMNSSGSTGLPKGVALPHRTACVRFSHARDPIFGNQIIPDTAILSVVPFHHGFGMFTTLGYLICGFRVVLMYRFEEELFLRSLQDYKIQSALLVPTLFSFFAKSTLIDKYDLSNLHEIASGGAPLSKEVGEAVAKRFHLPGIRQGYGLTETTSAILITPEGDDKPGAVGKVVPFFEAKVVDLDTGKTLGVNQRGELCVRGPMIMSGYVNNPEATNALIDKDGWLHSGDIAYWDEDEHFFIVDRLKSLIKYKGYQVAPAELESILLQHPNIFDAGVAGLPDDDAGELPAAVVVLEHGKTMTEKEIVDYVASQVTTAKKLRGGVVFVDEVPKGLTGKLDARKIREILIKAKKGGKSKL
#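 Purified P. pyralis luciferase, 10 nM final, with Km-level 10 uM D-luciferin and 10 uM ATP in 50 mM Tris acetate pH 7.5, 10 mM Mg acetate, 0.01% Tween-20, 0.05% BSA; 6-point qHTS titration about 60 µM downward; luminescence read.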
# Numbers stand for hits; i = inactive; ? = inconclusive; nt = no result shown; [ ] = remark or other dose. Compounds with a hit are over-represented: about 7.5% of the library has one in this group of screens. Calls follow the shape of the dose curve; as a rule, active = well fitted curve in the direction sought with a large enough effect; inconclusive = small, poorly fitted or top-dose-only effect, or another doubt; inactive = no such curve, though single readings can be large; an effect the other way counts as inactive or inconclusive.
SMILES,Luc counter,NPC1 promoter act,Rab9 promoter act,ELG1 genotoxic,SMN2 splice enh,FLuc modulator
COc1cccc(-c2nc(-c3ccc(NC(=O)c4ccncc4)cc3)no2)c1,i,i,i,i,i,i
CNS(=O)(=O)c1cccc(C(=O)OCC(=O)c2ccc3c(c2)OCCO3)c1,nt,i,i,i,nt,0.379µM
Oc1c(N=Nc2ccc(F)cc2)ccc2ccccc12,nt,3.2µM,4.5µM,2.1µM,nt,0.6µM
COc1ccc(NC(=O)c2c(NCc3ccc(N(C)C)cc3)sc3c2CCC3)cc1,nt,nt,nt,nt,nt,10.7µM
CCCCCCn1c(/C=C/c2ccccc2)nc2ccccc21,nt,nt,nt,nt,i,3µM
CC/C(=N\NC(=O)c1csc(C)c1C)c1cccs1,i,2µM,1.12µM,?,14.1µM,2.39µM
N/C(=N\OC(=O)c1cc(Cl)ccc1Cl)c1ccccn1,i,?,5µM,?,5µM,1.5µM
N/C(Cc1ccc(Cl)cc1Cl)=N\OC(=O)c1ccccc1,i,i,i,i,i,i
N#Cc1c(-n2ncnc2-c2cccc(Cl)c2)sc2c1CCCCC2,nt,nt,nt,nt,i,1.51µM
Fc1cccc(F)c1-n1c(CN2CCCCC2)csc1=S,i,i,i,i,i,i
O=C(N/N=C/c1ccccc1[N+](=O)[O-])c1ccc(CN2CCOCC2)cc1,i,i,i,i,i[1.84 µM],?
Cc1nnc(SCc2ccccc2Cl)c2cc3occc3n12,nt,nt,nt,nt,nt,16.9µM
Fc1ccc(-c2nc(-c3cnccn3)no2)c(Cl)c1,nt,0.45µM,0.32µM,?,nt,2.4µM
Cc1cccc(NC(=O)c2cc(-c3ccc4c(c3)OCCO4)on2)c1,nt,nt,nt,nt,nt,0.19µM
Cc1cc(NC(=O)CCSc2ccccc2)ccc1Br,i,i,i,?,?,23.9µM
Cn1nc(C(F)(F)F)c(-c2ccc(Br)cc2)c1NC(=O)c1ccco1,nt,i,i,i,nt,i
O=C(N/N=C/c1ccc(-c2ccccc2Cl)o1)c1ccccc1,i,i,i,i,?,13.5µM
Cc1cccc(Nc2nnc(SC/C(O)=C(\C#N)c3nc4ccccc4[nH]3)s2)c1,i,i,i,i,i,17µM
CCCOc1ccc(C(=O)Nc2ccc(NC(=O)c3cccc(Cl)c3)cc2)cc1,nt,nt,nt,nt,i,i
O=C(O)c1cc(S(=O)(=O)Nc2ccc(O)cc2)ccc1Cl,i,nt,nt,nt,nt,nt
CCOc1ccc(C(=O)NCC(=O)OCc2c(F)cccc2Cl)cc1,i,i,i,i,i,?
COc1cc(OC)cc(C(=O)Nc2cccc(NC(=O)c3ccccc3)c2)c1,nt,i,i,i,nt,16.9µM
CCc1ccc(C2CC(=O)N(c3cccc(F)c3)C3=C2C(=O)OC3)cc1 (stereo not drawn),i,i,i,i,i,i
COc1cccc(C(=O)Nc2nnc(SCC(=O)NC3CCCC3)s2)c1,nt,?,?,?,nt,2.7µM
CCOC(=O)c1cc(C)n(CC2CCC(C(=O)Nc3ccc(Cl)cc3)CC2)c1C (stereo not drawn),nt,nt,nt,nt,nt,i
SMILES,Luc counter,NPC1 promoter act,Rab9 promoter act,ELG1 genotoxic,SMN2 splice enh,FLuc modulator
CC(C)(C)C(=O)NC(=S)Nc1cccc(C(=O)O)c1,i,2.82µM,0.794µM,?,nt,19µM
Cc1nnc(NC(=O)c2ccc(-c3cccc(C(F)(F)F)c3)o2)s1,i,i,i,i,?,i
CC(C)(C)c1cc(NC(=O)c2ccco2)no1,nt,1.78µM,0.631µM,1.3µM,nt,5.36µM
Cc1ccccc1OCCCCn1c(CO)nc2ccccc21,i,i,i,i,i,i
CC(C)c1cc(C(=O)Nc2cc(Br)ccc2O)no1,i,i,?,?,?,?
CC1=C(C(=O)Nc2ccc(CC(=O)NCc3ccc(OC(C)C)cc3)cc2)SCCO1,nt,?,i,9.2µM,nt,2.69µM
Cc1ccc(S(=O)(=O)N2CCOCC2)cc1C(=O)Nc1ccccc1N1CCOCC1,nt,i,i,i,nt,i
COC(/C(=N/O)c1ccc(Cl)cc1)c1ccccc1 (stereo not drawn),nt,i,i,i,nt,?
COc1cccc(CN2CCC(N(CCc3ccccc3)Cc3ccccc3)CC2)c1OC,i,i,i,i,i,i
O=C(OCC(=O)N1CCN(C(=O)c2ccco2)CC1)c1cc(-c2ccccc2)nc2ccccc12,i,i,i,i,i,15µM
O=C(Nc1ccc(-c2nc3cc(Cl)ccc3o2)cc1)C1CCCO1 (stereo not drawn),i,0.79µM,0.5µM,18µM,2.8µM,1.2µM
Cc1cc(C(=O)CSc2nnc(-c3ccccc3F)o2)c(C)n1Cc1cccs1,i,i,i,i,i,?
Cc1cc(C(=O)CSc2nnc(-c3ccc(OC(F)F)cc3)o2)c(C)n1Cc1cccs1,i,i,i,i,i,i
CC(C)n1c(SCC(=O)N2CCN(C)CC2)nc2c1c(=O)n(C)c(=O)n2C,nt,i,i,i,nt,i
CC(=O)Nc1ccc(-c2csc(Nc3ccc(S(N)(=O)=O)cc3)n2)cc1,i,i,i,i,i,i
O=C(Cc1ccccc1[N+](=O)[O-])OCN1C(=O)c2ccccc2C1=O,nt,i,i,i,nt,9.5µM
O=C(O)Cc1ccc(NC(=O)Nc2cccc(Cl)c2)cc1,i,i,i,i,nt,17µM
CC(C)C(C)(C#N)NC(=O)CSc1nc2scc(-c3ccc(F)cc3)c2c(=O)n1Cc1ccccc1 (stereo not drawn),nt,i,i,i,nt,i
O=C1OC(Nc2nccs2)c2ccccc21 (stereo not drawn),i,?,i,i,i,i
COc1ccccc1NC(=O)CSc1nc(=O)n(Cc2ccncc2)c2c1CCCC2,nt,i,i,i,nt,i
N#Cc1ccc2c(c1)C[C@]1(c3ccsc3)Oc3c(c(=O)oc4ccccc34)C2O1,nt,i[1.84 µM],i[1.84 µM],nt,nt,3.1µM
Cc1ccc2c(c1Br)/C(=N/N1C(=O)c3ccccc3C1=O)C(=O)N2,i,i,i,i,i,2.4µM
O=C(NCc1cccs1)c1ccc([N+](=O)[O-])cc1Cl,i,i,i,i,i,i
COC(=O)c1sc2nc(-c3ccco3)ccc2c1N,?,1.4µM,1.1µM,?,6.3µM,0.38µM
NC(=O)CCn1c2ccccc2c2ccccc21,i,i,i,i,i,i
SMILES,Luc counter,NPC1 promoter act,Rab9 promoter act,ELG1 genotoxic,SMN2 splice enh,FLuc modulator
O=C(COc1ccc(Cl)cc1Cl)NC(=S)Nc1ccccc1C(=O)O,i,i,i,i,nt,6.75µM
CNC(=O)Nc1ccc(C2SCCS2)cc1,nt,i,i,i,nt,16.9µM
Cn1c(=O)n(C)c2cc(/C=N/NC(=O)c3ccc(Cl)cc3Cl)ccc21,i,i,i,i,i,i
CCN(CC)CCNC(=O)C(Oc1ccccc1)Oc1ccccc1,nt,i,i,i,nt,i
CNc1nc(-c2ccc3c(c2)CCN3C(=O)CC(C)(C)C)c(C)s1,i,i,i,i,nt,i
c1ccc2oc(SCc3nc4ccccc4s3)nc2c1,i,nt,nt,nt,?,4.8µM
CCOC(=O)C1CCCN(C/C(O)=C(\C#N)c2nc(-c3ccc(Cl)cc3)cs2)C1 (stereo not drawn),i,i,i,i,i,i
